In PubChem BioAssay (NCI) one finds growth data, which are given here for three compounds.

About 83,000 compounds went through this panel and 20% of them were active in at least one assay; those are over-represented in the sample as a whole.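 For each line, cells grew in 96-well plates with the test compound present at a single concentration for 48 hours.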 A number with no mark means an inactive call. How the source made its calls: active means growth percent below 10; inactive means the rest.

For this test, the system named is MDA-MB-468 breast. The experiment in a line: NCI-60 one-dose screen, 48 h (100 = growth as untreated, 0 = no growth, -100 = all killed). Particulars: 10 µM unless noted.
Take `O=C(Oc1ccc2ccc(=O)oc2c1)c1ccc(Cl)cc1`: the growth was 115%.
Take `O=c1[nH]c(=O)n(C2CC(O)C(CO)O2)cc1C(F)(F)F` (stereo not drawn): the growth was 62.7%.
On to `COc1cc(-c2c3sc(=O)[nH]c3nc3c2c(=O)[nH]n3C(C)C)cc2c1OCO2`, for which the growth is 92.3%.
